Assay results from PubChem BioAssay (Tox21).
Values joined by “and” are separate entries in the source; they are usually repeats but may differ in a detail not shown here. Equal values may be shown once. Records with an inconclusive call do not appear. Entries that show only a call come without a potency. Where a structure was tested more than once in an assay, its records may differ in their call. Active and inactive are the calls of the source. Calls come from the whole dose curve; as a rule, active = well fitted cell-killing curve with a large enough effect in the repeat runs; inconclusive = weak or mixed curves, or effect the other way; inactive = no such curve, though single readings can be large or run the other way.

assay: Caspase-3/7 induction in CHO-K1 cells by small molecules, qHTS cell viability counter screen (AID 1346979); settings: CellTiter-Fluor fluorescence, 17 h; series mostly up to 92.4 µM; activity change, negative = cytotoxicity: at the top concentration; note: nearly all actives have a fitted effect of over 35% in size
Description: National Center for Advancing Translational Sciences [NCATS]
NIH Chemical Genomics Center [NCGC]
U.S. Environmental Protection Agency [EPA]
National Institutes of Environmental Health Sciences [NIEHS]
National Toxicology Program [NTP]
U.S. Food and Drug Administration [FDA]
Apoptosis is a process of programmed cell death and plays a central role in the development of multicellular organisms. It is a highly regulated process and induces cell death by activating caspases, which are the members of cysteine aspartic acid-specific protease (caspase) family. Caspases involved in apoptosis are classified by their mechanism of action as initiator caspases (caspase-2, -8, -9 and -10) and executioner caspases (caspase-3, -6, and -7). Inhibition of apoptosis results in number of cancers, autoimmune diseases, inflammatory diseases and viral infection. To identify small molecule compounds that induce apoptosis, a homogeneous, luminescent Caspase-Glo 3/7 assay was used. Wild type CHO-K1 cells were used to screen Tox21 libraries for identifying caspase-3/7 activity inducers. Also cytotoxicity of the compounds was tested in parallel by measuring the cell viability using CellTiter-Fluor assay system in the same wells.
Tox21 Assay Protocol Summary:
CHO-K1 cells were dispensed at 1,500 per well in 5uL of culture medium into white solid bottom 1536-well plates (Corning Life Sciences, Corning, NY) using a Multidrop Combi (Thermo Scientific, Waltham, MA) dispenser. The assay plates were incubated at 37 C and 5% CO2 for 5hr, and then 23nL of compounds dissolved in DMSO and positive control were transferred using a Pintool station (Wako, San Diego, CA). The assay plates were incubated at 37C and 5% CO2 for 17hr. For cytotoxicity read, after 16hr incubation at 37C, 1uL CellTiter-Fluor reagent (Promega Corporation, Madison, WI) was added to each well of the assay plates using Flying Reagent Dispenser (FRD, Aurora Discovery, San Diego, CA). After 1hr incubation at 37C and 5% CO2, the fluorescence signal was quantified using a ViewLux plate reader (PerkinElmer, Shelton, CT).
Potency is the fitted concentration of half-maximal effect.

Row | Compound | Potency | activity change, negative = cytotoxicity
1 | c1ccc2c(c1)Oc1ccccc1S2 | inactive | 
2 | Cc1[nH]c(=O)c(C#N)cc1-c1ccncc1 | inactive | 
3 | COC(=O)CCC(=O)OC | inactive | 
4 | COc1ccc(C(=O)CC(=O)c2ccc(C(C)(C)C)cc2)cc1 |  | -2.44% [at 42.5 µM] (inactive)
5 | CC(C)CC(C)(O)C#CC(C)(O)CC(C)C (stereo not given) | 15 µM (active) and inactive | 
6 | CCCCOCCOCCO | inactive | 
7 | NC=O | inactive | 
8 | Cc1ccc2c(n1)Oc1ccc(C(C)C(=O)OCC(=O)N(C)C)cc1C2 (stereo not given) | inactive | 
9 | c1cc(-c2ccncc2)ccn1 | inactive | 
10 | C=C(C)C1CC=C(C)CC1 (stereo not given) | inactive | 
11 | CCOC(=O)C(C#N)=C(c1ccccc1)c1ccccc1 | inactive | 
12 | O=S(=O)(O)c1ccc(O)cc1 | inactive | 
13 | CC(C)OB(OC(C)C)OC(C)C | inactive | 
14 | Nc1ccc(Nc2ccccc2)cc1 | 53.9 µM (active) and 43.3 µM (active) and 48.6 µM (active) | 
15 | CCCCC(CC)COP(=O)(OCC(CC)CCCC)OCC(CC)CCCC (stereo not given) | inactive | 
16 | OC(CCl)CCl | inactive | 
17 | O=C=Nc1ccc(Cc2ccc(N=C=O)cc2)cc1 | inactive | 
18 | CCCCC(CC)COCC1CO1 (stereo not given) | inactive | 
19 | Cc1c(C(N)=O)cc([N+](=O)[O-])cc1[N+](=O)[O-] | inactive | 
20 | Cc1ccc(C)c(O)c1C | inactive | 

Row | Compound | Potency | activity change, negative = cytotoxicity
21 | S=C(NC1CCCCC1)NC1CCCCC1 | 60 µM (active) and 43.3 µM (active) | 
22 | C[C@]12CC[C@H]3[C@@H](CCC4=CC(=O)CC[C@@]43C)[C@@H]1CC[C@@H]2C(=O)CO |  | -3.14% [at 42.5 µM] (inactive)
23 | CN(C)CCN(Cc1cccs1)c1ccccn1 | inactive | 
24 | CC(C)=CCC/C(C)=C\CO | inactive | 
25 | CCCCCCCCCCCO | inactive | 
26 | CCC(C)c1ccccc1O (stereo not given) |  | 2.09% (inactive)
27 | Cc1cccc([N+](=O)[O-])c1C | inactive | 
28 | CCCCC/C=C/C=C/C=O | inactive and 61.1 µM (active) | 
29 | Oc1ccc(O)cc1 | 43 µM (active) and 68.6 µM (active) | 
30 | Clc1nc(Cl)c(Cl)c(Cl)c1Cl | inactive | 
31 | CC(CCC(=O)O)(c1ccc(O)cc1)c1ccc(O)cc1 | inactive | 
32 | Cc1cccc(C(=O)O)c1 | 3.4 µM (active) and inactive | 
33 | Nc1ncnc2nc[nH]c12 | inactive | 
34 | CC(=O)C1(C)CC2=C(CCCC2(C)C)CC1C (stereo not given) | inactive | 
35 | O=c1oc(=O)c2cc3c(=O)oc(=O)c3cc12 | inactive | 
36 | COc1ccc(OC)c(C(O)CNC(=O)CN)c1 (stereo not given) | inactive | 
37 | CC(C)OC=O |  | 6.15% (inactive)
38 | CCC(C)CO (stereo not given) | inactive | 
39 | CCCCC(CC)COC(=O)c1ccc(N(C)C)cc1 (stereo not given) | inactive | 
40 | CN(C)c1nc(N(C)C)nc(N(C)C)n1 | inactive | 
